Screening data (PubChem)
The list is not random: actives were taken first. Their share in the collection is about 11%.
Pf growth 48h: P. falciparum growth inhibition at 48 hours (one generation); P. falciparum luciferase growth in erythrocytes, 48 h; 5.9% of 310,000 active; Potency, µM (highest dose often 28.7 µM), usual class: inhibitors
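Growth was read as firefly luciferase luminescence after a 48 h, 37 C, 5% CO2 exposure of compounds to reporter-bearing P. falciparum cultures (0.1% parasitemia, 2% hematocrit final) in Albumax-supplemented RPMI 1640.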
HCV inh: blocks hepatitis C virus; Huh7.5.1 HCVcc-Cre infection, luciferase reporter, 44 h; Potency, µM (highest dose often 41.8 µM), most hits filed as inhibitors; 3.4% of 340,000 active
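Seed cells (1,000/well) for 4 h; treat with compound and infect with HCVcc-Cre, moi about 0.5. Incubate 44 h, then detect luciferase activity.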
AMA1-RON2 inh: AMA1-RON2 (P. falciparum) interaction inhibition; AlphaScreen AMA1-biotinylated RON2 peptide binding; Potency, µM (highest dose often 58.2 µM), usual class: inhibitors; 0.2% of 360,000 active; AID 720542; further: nearly all actives have a fitted effect of over 45% in size
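AMA1 (3D7) with his tag at 25 nM final met compounds first, then biotinylated RON2 peptide at 25 nM; detection used donor plus acceptor beads, 10 µg/mL apiece, read by AlphaScreen after 30 min at room temperature.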
Pf growth 96h: P. falciparum growth inhibition at 96 hour, primary screen for plastid delayed-death inhibitors | AID 504834 | P. falciparum luciferase reporter growth, 96 h | 6.9% of 320,000 active | Potency, µM (doses to about 28.7 µM), hits mostly inhibitors
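Two-generation exposure (96 h) targets delayed-death phenotype. Reporter parasites carrying integrated firefly luciferase, in red cells at 2% hematocrit and 0.05% parasitemia final, kept at 37 C, 5% CO2; luminescence loss indicates inhibition.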
Large screens that a line does not name were inactive. The call rests on the fitted dose curve; in most records, active means well fitted curve in the direction sought with a large enough effect; inconclusive means small, poorly fitted or top-dose-only effect, or another doubt; inactive means no such curve, though single readings can be large; an effect the other way counts as inactive or inconclusive.

Cc1ccc(OCCN2CCN(C(=O)CCC(=O)Nc3nnc(C(C)C)s3)CC2)cc1	Pf growth 48h 10µM, HCV inh inconclusive, Pf growth 96h 2.9µM
CCOc1cc(CN2CCN(C(=O)c3cccc4ccccc34)CC2)ccc1OC	Pf growth 48h 8.28µM, HCV inh inconclusive, AMA1-RON2 inh inconclusive, Pf growth 96h inconclusive
Cc1ccsc1C(=O)Nc1cc(Cl)ccc1-n1cncn1	HCV inh 7.08µM (no result: Pf growth 48h, Pf growth 96h)
Cc1ccc(NC2CCCN(C(=O)c3ccc4[nH]ccc4c3)C2)cc1C (centres undefined)	Pf growth 48h inconclusive, Pf growth 96h 13µM
O=[N+]([O-])c1cnc(Nc2ccccc2)nc1Nc1ccccc1	none
Clc1ccc2ncc(-c3nnnn3-c3ccccc3)c(-c3ccccc3)c2c1	Pf growth 48h inconclusive, HCV inh 2.82µM, Pf growth 96h inconclusive
COc1cc(NC(=O)c2cccs2)c(OC)cc1NC(=O)Cc1ccccc1	HCV inh 35.5µM, Pf growth 96h inconclusive
S=c1[nH]nc(COc2ccc3ccccc3c2)o1	Pf growth 96h 9.28µM
COC1=C(Nc2ccccc2)C(=O)c2ccccc2C1=O	Pf growth 48h 5.86µM, HCV inh inconclusive, AMA1-RON2 inh 10µM, Pf growth 96h 1.85µM
O=c1[nH]c(C2CCN(S(=O)(=O)c3ccccc3)CC2)nc2c1nnn2Cc1c(F)cccc1Cl	Pf growth 48h inconclusive, HCV inh inconclusive, Pf growth 96h 5.2µM
Cn1ncc(Br)c1C(=O)N1CCCCCC1	none
CC(C)Oc1ccc(-c2nc(NCC3CCCO3)c3ccccc3n2)cc1 (centres undefined)	Pf growth 48h inconclusive, HCV inh 11µM, Pf growth 96h inconclusive
CCN(CC)S(=O)(=O)c1cc(C(=O)OCC(=O)NC(=O)c2cccn2C)ccc1C	none
Cn1c(/C=C/c2ccccc2)nc2ccccc2c1=O	HCV inh inconclusive
O=C(c1ccc(-n2cccc2)cc1)N1CCN(Cc2ccccc2)CC1	HCV inh inconclusive
C/C(=N\NC(=O)c1cccc(Cl)c1)c1cccc(NC(=O)c2ccco2)c1	Pf growth 48h inconclusive, HCV inh inconclusive, Pf growth 96h 11.7µM
CC(C)CCNC(=O)c1ccc(Cl)c(NC(=O)Cc2ccccc2)c1	Pf growth 48h inconclusive, Pf growth 96h inconclusive (no result: AMA1-RON2 inh)
Cc1cc(NC(=O)CSc2ccc3nnc(-c4cccs4)n3n2)no1	Pf growth 96h 2.3µM (no result: Pf growth 48h)
O=C1CCC(=O)N1CO	none (no result: HCV inh, AMA1-RON2 inh)
CCOC(=O)COc1cc(=O)n(CC)c2ccccc12	HCV inh inconclusive, Pf growth 96h 8.3µM
CCOc1ccc(NC(=S)N2CCN(S(C)(=O)=O)CC2)cc1	Pf growth 48h inconclusive, Pf growth 96h inconclusive (no result: HCV inh)
O=C(CC12CC3CC(CC(C3)C1)C2)N1CCOCC1	none (no result: Pf growth 96h)
O=C(C1CCCN(c2ncnc3c2nc2n3CCCCC2)C1)N1CCN(c2cccc(Cl)c2)CC1 (centres undefined)	Pf growth 48h 13.1µM, HCV inh inconclusive, Pf growth 96h inconclusive
COc1ccc(-n2nnc3c(SCC(=O)N4CCCc5ccccc54)ncnc32)cc1	HCV inh inconclusive (no result: Pf growth 48h, Pf growth 96h)
O=C(C[n+]1cccc(Br)c1)c1ccc(-c2ccccc2)cc1	HCV inh inconclusive
CCN(Cc1cccc(OC)c1)CC1CCCN(CCc2cccc(OC)c2)C1 (centres undefined)	Pf growth 48h inconclusive, HCV inh inconclusive, Pf growth 96h inconclusive
CCCn1c(SCC(=O)Nc2nc(-c3ccc(OC)cc3)cs2)nc2c1c(=O)n(C)c(=O)n2C	Pf growth 96h inconclusive
COc1cc(CN(CCc2c(C)[nH]c3ccc(C)cc23)C(=S)NC(C)(C)C)cc(OC)c1OC	Pf growth 48h inconclusive, HCV inh inconclusive, Pf growth 96h 2.62µM
CCOC=C1C(=O)N(C(C)=O)c2cc(OC)c(OC)cc21	none (no result: Pf growth 48h, Pf growth 96h)
FC(F)(F)c1nnc2c(Sc3ccccn3)nc3ccccc3n12	Pf growth 48h 9.28µM, HCV inh inconclusive
Cc1ccc(S(=O)(=O)N(C)C)cc1NC(=O)C(C)OC(=O)C1CCC1 (centres undefined)	none (no result: Pf growth 48h, Pf growth 96h)
Cc1ccc(C)n1-c1ccc(-c2ccnc(N)n2)cc1	Pf growth 48h inconclusive, Pf growth 96h inconclusive
O=C(Nc1cccc(F)c1)C1CCCN1C(=O)OCc1ccccc1 (centres undefined)	Pf growth 96h inconclusive
CCOC(=O)C1CCN(C(=O)COC(=O)c2ccc([N+](=O)[O-])o2)CC1	Pf growth 48h inconclusive, Pf growth 96h 12µM
O=C1[C@H]2[C@@H](c3ccc(F)cc3)N3C(=O)N(c4cccc(Cl)c4)C(=O)[C@@]3(Cc3ccccc3)[C@H]2C(=O)N1C1CCCCC1	Pf growth 48h 2.62µM, Pf growth 96h 11.7µM
O=C(N/N=C/c1cccnc1)c1ccccc1OCc1ccc(Cl)cc1	Pf growth 48h inconclusive (no result: HCV inh, AMA1-RON2 inh)
CCCCCCCCCC(=O)O[C@H]1CC[C@H]2[C@@H]3CCC4=CC(=O)CC[C@]4(C)[C@H]3CC[C@]12C	Pf growth 48h 12µM, Pf growth 96h 8.49µM (no result: HCV inh, AMA1-RON2 inh)
CC(NC(=O)COC(=O)c1ccco1)c1ccccc1 (centres undefined)	none (no result: Pf growth 48h)
Cc1cc(C)cc(N(C(=O)c2sc(C)nc2C)C(C(=O)NCc2ccco2)c2ccccc2)c1 (centres undefined)	Pf growth 48h inconclusive, Pf growth 96h 11.7µM
CN1CC(=O)NC1=NC(=O)c1ccc(Cl)c(S(=O)(=O)N2CCCCCC2)c1	Pf growth 48h inconclusive, Pf growth 96h 8.3µM
Cc1ccc(/C=C/C(=O)c2ccc([N+](=O)[O-])o2)cc1	Pf growth 48h inconclusive, HCV inh 0.562µM
C#CCOCCOCCOCCNc1nc(N2CCOCC2)nc(N2CCN(C(=O)CCCCCCCCCCNC(=O)[C@@H]([C@H](C)O)n3cc(C)nn3)CC2)n1	Pf growth 48h inconclusive, Pf growth 96h inconclusive
CC12CCC(O)CC1CCC1C2CCC2(C)C(C3=CC(=O)OC3)C(O)CC12O (centres undefined)	HCV inh inconclusive (no result: Pf growth 48h, Pf growth 96h)
C[C@]12CC[C@H](O)C[C@H]1CC[C@@H]1[C@@H]2CC[C@]2(C)[C@@H](C3=CC(=O)OC3)CC[C@]12O	HCV inh 2µM
O=C(NCCCc1ccccc1)c1cncc(Br)c1	none
Cc1c(CCOC(=O)c2cc([N+](=O)[O-])cc([N+](=O)[O-])c2)sc[n+]1CC(=O)c1ccc(Br)cc1	Pf growth 48h inconclusive, HCV inh 10µM, Pf growth 96h inconclusive
CC(OC(=O)c1ccc(Cl)nc1)C(=O)NC1CCCC1 (centres undefined)	none
